This is a sample that favours compounds with a hit; in the whole collection about 3.9% have one here.
VDR inh – vitamin D3 receptor (human) inhibition. P11473. VDR-SRC2-3 peptide fluorescence polarization, 2 h. Potency, µM, usual class: inhibitors. hit rate 0.93% among 400,000. AID 504847
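Inhibition of the VDR/SRC2-3 peptide interaction is quantified by fluorescence polarization. Compounds (23 nl, pintool) incubate with the reagents for 2 hours at ambient room temperature.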
PLK1 PBD inh – PLK1 (human) polo-box domain binding inhibition; P53350; Plk1 PBD binding of FITC phosphopeptide, fluorescence polarization; Potency, µM, hits mostly inhibitors; hit rate 2.8% among 360,000; AID 720504; further: series mostly up to about 57 µM; nearly all actives have a fitted effect of over 65% in size
Target sequence (P53350 whole entry, looked up, the tested form may be a part): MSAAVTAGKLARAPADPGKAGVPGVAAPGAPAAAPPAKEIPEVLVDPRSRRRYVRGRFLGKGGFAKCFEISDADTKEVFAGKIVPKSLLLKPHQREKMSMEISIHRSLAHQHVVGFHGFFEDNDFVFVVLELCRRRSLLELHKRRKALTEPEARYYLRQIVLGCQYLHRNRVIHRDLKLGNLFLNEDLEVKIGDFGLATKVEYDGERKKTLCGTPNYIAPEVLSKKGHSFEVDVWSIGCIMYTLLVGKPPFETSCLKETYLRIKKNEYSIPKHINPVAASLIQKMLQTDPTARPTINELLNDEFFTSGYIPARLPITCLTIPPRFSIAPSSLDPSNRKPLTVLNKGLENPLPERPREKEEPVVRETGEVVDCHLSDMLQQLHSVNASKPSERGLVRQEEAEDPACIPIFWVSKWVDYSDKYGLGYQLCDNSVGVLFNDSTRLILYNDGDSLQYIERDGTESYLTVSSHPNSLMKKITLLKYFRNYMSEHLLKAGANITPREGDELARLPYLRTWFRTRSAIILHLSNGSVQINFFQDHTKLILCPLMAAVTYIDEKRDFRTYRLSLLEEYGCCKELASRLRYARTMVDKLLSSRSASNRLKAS
Tb PFK block – T. brucei PFK enzyme inhibition; O15648; T. brucei PFK, ADP-Glo luminescence; Potency, µM (doses to about 57.5 µM), usual class: inhibitors; hit rate 0.17% among 330,000; further: nearly all actives have a fitted effect of over 60% in size
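Luminescent ADP detection (ADP-Glo, two-step: ATP depletion then ADP-to-ATP conversion for luciferase) reported PFK activity after 45 min room-temperature reaction of 1.25 nM enzyme with 0.5 mM F6P and 0.1 mM ATP at pH 8.0.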
BRCA1 expr act – increases BRCA1 expression; MCF7-BRCA1-FFLuc reporter, luminescence, 48 h; response scale: scaled: vehicle 0%, 10 µM genistein 100%; Potency, µM (highest dose often 46.1 µM), actives largely listed as activators; hit rate 1.1% among 380,000; further: nearly all actives have a fitted effect of over 80% in size
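Cells: MCF7-BRCA1-FFLuc, 2000/well. Exposure: 48 h, 37 °C, 5% CO2. Read: luminescence, 15 min post-substrate. Controls: genistein 10 microM (maximal activation), DMSO (neutral).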
Large screens that a line does not name were inactive; ! = not active in a repeat. The call rests on the fitted dose curve; in most records, active means well fitted curve in the direction sought with a large enough effect; inconclusive means small, poorly fitted or top-dose-only effect, or another doubt; inactive means no such curve, though single readings can be large; an effect the other way counts as inactive or inconclusive.

COc1cc(NC(=O)/C=C/c2ccccc2)c(C(=O)O)cc1OC	VDR inh inconclusive, PLK1 PBD inh 16.8µM
Cc1ccc(NC(=O)CSc2nnc(-c3cc4occc4n3C)n2-c2ccccc2C)c(C)c1	none (no result: PLK1 PBD inh, Tb PFK block, BRCA1 expr act)
CC(=O)C1=C(C)OC2(O)c3ccccc3C(=O)C12O (stereo not given)	VDR inh 1.58µM
O=C(CCCOc1ccc(Cl)cc1Cl)n1nnc2ccccc21	VDR inh 71µM, PLK1 PBD inh 8.4µM
CCOC(=O)c1ncc2[nH]c3cccc(OC(C)C)c3c2c1C	none (no result: PLK1 PBD inh, Tb PFK block, BRCA1 expr act)
O=C(COc1ccc2c(c1)CCC2)NCc1ccc(Cl)cc1	PLK1 PBD inh 30µM
C[N+]1(CC(=O)c2ccc3ccccc3c2)CCOCC1	none (no result: VDR inh, PLK1 PBD inh, Tb PFK block)
CCOC(=O)c1ccc(N2CSC3=C(C#N)C(c4ccc(OC)cc4OC)CC(=O)N3C2)cc1 (stereo not given)	none
CCOC(=O)c1cccc(NC(=O)CC2C(=O)N(c3ccc(F)cc3)C(=O)N2C(C)C)c1 (stereo not given)	none (no result: PLK1 PBD inh, Tb PFK block, BRCA1 expr act)
COc1cccc(-n2c(=O)c3c(C)c(C)sc3n(Cc3ccccc3C#N)c2=O)c1	none (no result: PLK1 PBD inh, Tb PFK block, BRCA1 expr act)
CC(=O)N1c2ccc(S(=O)(=O)N3CCC(C(=O)Nc4cccc(C)c4C)CC3)cc2CC1C (stereo not given)	PLK1 PBD inh 23.8µM
CC(C)CN(Cc1cc(=O)oc2cc(-c3ccccc3)c(O)cc12)CC(C)C	PLK1 PBD inh 29.9µM
O=C(Cn1c(=O)n(-c2ccc(F)c(Cl)c2)c(=O)c2sc3ccccc3c21)NC1CCCC1	none (no result: PLK1 PBD inh, Tb PFK block)
COC(=O)c1ccccc1Nc1cc(C)nc2nc(C)nn12	VDR inh inconclusive, PLK1 PBD inh 21.2µM
CCCC(=O)N(c1ccc2oc(=O)sc2c1)S(=O)(=O)c1ccccc1	VDR inh inconclusive
Cc1cc(C)cc(-n2ncc3c2CCCC3NC(=O)CN2CCCC2=O)c1 (stereo not given)	VDR inh inconclusive, PLK1 PBD inh 29.9µM
Cc1ccccc1OCC(=O)Nc1ccccc1C(=O)NC1CC1	none
CCn1c(CCCOc2ccc(Cl)cc2Cl)n[nH]c1=S	BRCA1 expr act 6.31µM
O=C(Nc1cccc(-c2nc3ccccc3c(=O)o2)c1)c1ccccc1	PLK1 PBD inh 21µM
NC(=O)c1cc2ccc(O)cc2oc1=Nc1ccccc1	PLK1 PBD inh 15µM, BRCA1 expr act inconclusive
CC(C)(C)C(=O)NCc1ccc(C(=O)CSc2nnc3n2CCCCC3)s1	none (no result: VDR inh, Tb PFK block)
CC(C)CC(=O)N1CCN(C(=O)c2ccco2)CC1	none
COC(=O)c1sc(NC(=O)c2oc3ccccc3c2C)nc1C	BRCA1 expr act 7.1µM
CCC(=O)Nc1ccc(NC(=O)CSc2nnc(-c3ccc(O)cc3)n2CC2CCCO2)cc1 (stereo not given)	none
O=C(OCC(=O)N1CCCC1=O)c1cc2ccccc2o1	PLK1 PBD inh 21.2µM
CC(=O)NC(CC(=O)OCC(=O)c1c(N)n(C)c(=O)n(C)c1=O)c1ccccc1 (stereo not given)	VDR inh inconclusive, PLK1 PBD inh 23.8µM
CC1CC(C)CN(C(=O)c2cc3ccccc3o2)C1 (stereo not given)	none
O=C(COc1cc2oc(=O)c3c(c2cc1Cl)CCC3)Nc1ccc(CN2CCOCC2)cc1	none
Nc1ncnc2n[nH]c(Nc3ccc(F)cc3)c12	none (no result: PLK1 PBD inh, Tb PFK block, BRCA1 expr act)
Nc1nc2ccccc2cc1-c1cccs1	BRCA1 expr act 3.16µM
Cc1ccc(C)c(NC(=O)CSc2nc(N)c(NC(=O)c3cccs3)c(=O)[nH]2)c1	none
O=C(/C=C/c1ccc(Br)o1)Nc1nccs1	PLK1 PBD inh 21µM
CN1C(=O)CSc2ccc(NC(=O)Nc3ccccn3)cc21	BRCA1 expr act 3.98µM
C[C@@]12CCC=C[C@H]1[C@H](c1ccccc1Br)N(Cc1ccccc1)C2=O	VDR inh 50µM!
CCOC(=O)c1cc(S(=O)(=O)Nc2ccc(Br)c(C)c2)[nH]n1	none (no result: PLK1 PBD inh, Tb PFK block)
CC(C)CC(=O)Nc1ccccc1OCc1cc(=O)n2ccccc2n1	none (no result: PLK1 PBD inh, Tb PFK block, BRCA1 expr act)
Cc1ccc(CN(CC(=O)NC2CCCC2)C(=O)CSc2nnc(COc3ccccc3)o2)cc1	PLK1 PBD inh 29.9µM
CCN1C(=NCCCOC(C)C)N[C@@H](CCc2ccccc2)[C@H](C(=O)NCCCOC(C)C)[C@H]1C	PLK1 PBD inh 23.8µM
Cc1cccc(/C=N/n2c(C3CCCCC3)n[nH]c2=S)c1	VDR inh inconclusive, PLK1 PBD inh 26.7µM
COCc1nnc(NC(=O)CCCOc2ccccc2)s1	none

Bioassay records from PubChem BioAssay.
